Screening data (PubChem)
Sampled rows, rich in hits. Any-hit rate of the full collection: about 7.1%.
SW480 rereplic = A quantitative high throughput screen for small molecules that induce DNA re-replication in SW480 colon adenocarcinoma cells. Potency, µM (doses to about 46.1 µM), inactives show at the top dose re-replication activation, most hits filed as activators. SW480 DNA re-replication, Hoechst DNA content imaging, 48 h. 340,000 compounds, 1.8% hits. AID 624297, 2012; further: potency means the concentration at half of the fitted maximal effect; % of control where 0% means no effect; nearly all actives have a fitted effect of over 55% in size
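250 cells/well; 23 nL cpd via pin tool; 48 hr, 37 C, 5% CO2; Hoechst 40 min; imager read of total nuclear intensity, ex 405/em 500-530 nm.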
PINK1 expr mod = A Quantitative High throughput Screen to Identify Chemical Modulators of PINK1 Expression; PINK1 immunofluorescence, high-content cytometry, 24 h; Potency, µM (series often up to 76.6 µM), for the others: at the top dose activation (PINK1 increase), usual class: activators; 410,000 compounds, 0.2% hits; active means well fitted activation curve with a large enough effect; inconclusive means small, poorly fitted or top-dose-only effect; cell line not stated here; further: potency means the concentration at half of the fitted maximal effect; % of control where 0% means no effect; nearly all actives have a fitted effect of over 65% in size
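Measures PINK1 amount and localization on or inside mitochondria by immunofluorescence. Stable cells get compounds at 5 concentrations for 24 hours before fixation and staining; CCCP controls included.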
ATXN2 expr inh = Primary qHTS for Inhibitors of ATXN expression | Potency, µM (top dose mostly 57 µM), inactives show top-dose activity change, negative = inhibition, usual class: inhibitors | HEK-293 ATXN2-luciferase reporter, luminescence, 24 h | AID 1745845, 2022 | 360,000 compounds, 0.72% hits; further: potency means the concentration at half of the fitted maximal effect; on the % scale 0 is the no-effect control and ±100 the full control effect; nearly all actives have a fitted effect of over 55% in size
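ATXN2-luciferase reporter cells (luciferase flanked by upstream and downstream ATXN2 gene portions) were treated 24 h at 37 °C with compounds at up to 57 uM. SteadyGlo luminescence gave expression; GF-AFC fluorescence gave viability.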
IL1B secr inh = qHTS for Inhibitors of Inflammasome Signaling: IL-1-beta AlphaLISA Primary Screen. THP-1 LPS/ATP IL-1B secretion, AlphaLISA, 16 h; hits give low values. 360,000 compounds, 4.7% hits. AID 743279, 2014. activity change, % at 57.5 µM; in the data active means activity change below about -50%; inconclusive means mostly about -30% to -49%; further: on the % scale 0 is the no-effect control and ±100 the full control effect
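THP-1 cells pretreated 1 hr with compounds (up to 57.5 uM final), then stimulated with LPS (250 ng/mL final) plus ATP (1.25 mM final); secreted IL-1B measured by AlphaLISA after 16 hr, decreased signal indicating inhibition.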
ATXN viability = Viability Counterscreen for Primary qHTS for Inhibitors of ATXN expression. 400,000 compounds, 0.49% hits. Potency, µM (highest dose often 56.7 µM), usual class: cytotoxic. S2 cells (HEK-293 line with an ATXN2-luciferase reporter) viability, CellTiter-Fluor protease fluorescence, 24 h; further: potency means the concentration at half of the fitted maximal effect; nearly all actives have a fitted effect of over 40% in size
MCF10A rerep = A quantitative high throughput screen for small molecules that induce DNA re-replication in MCF 10a normal breast cells; MCF 10A DNA re-replication, Hoechst nuclear intensity, 48 h; Potency, µM (highest dose often 46.1 µM), inactives show top-dose activity, positive = re-replication, usual class: activators; 350,000 compounds, 2.9% hits; AID 624296, 2012; further: potency means the concentration at half of the fitted maximal effect; % of control where 0% means no effect; nearly all actives have a fitted effect of over 50% in size
The depositor's hits bear a star; i = inactive; ? = inconclusive; · = no result shown; [ ] = dose if it differs, or a comment. Unless noted, the call rests on the fitted dose curve; in most records, active means well fitted curve in the direction sought with a large enough effect; inconclusive means small, poorly fitted or top-dose-only effect, or another doubt; inactive means no such curve, though single readings can be large; an effect the other way counts as inactive or inconclusive.

SMILES | SW480 rereplic | PINK1 expr mod | ATXN2 expr inh | IL1B secr inh | ATXN viability | MCF10A rerep
COc1cc(Nc2ncc3c(n2)-c2ccc(Cl)cc2C(c2c(F)cccc2OC)=NC3)ccc1C(=O)O | · | · | 1% | · | · | ·
CC1CCN(C(=O)CSc2nc(C3CC3)nc3ccccc23)CC1 | 10% | -2% | -4% | ? | ? | 18%
CC(=O)N1CCN(c2ccc(OCc3nn(C)c(C)c3-c3cccc4c(CCCOc5cccc6ccccc56)c(C(=O)O)n(Cc5cccnc5)c34)cc2)CC1 | · | · | 140% | · | · | ·
COc1ccc(NC(=O)N[C@H]2C=C[C@@H](CC(=O)NC3CCC3)O[C@@H]2CO)cc1 | · | · | · | 0 | · | ·
CCOC(CNC(=O)c1cc2c(=O)n(CC)c3ccccc3c2s1)OCC | -14% | 2% | 24% | ? | i | 8%
C=CCOc1ccc(C(=O)c2ccccc2)c(OCC(=O)NC2(C#N)CCCC2)c1 | 3% | 1% | -1% | -60* | i | -1%
CN(Cc1ccccc1)C(=O)C1CCN(S(=O)(=O)Cc2ccccc2)CC1 | · | 2% | 7% | · | i | ·
Cc1oc(-c2ccccc2)cc1C(=O)Nc1cccc2ccccc12 | ? | 4% | -10% | -66* | i | ?
CC1=NOC(=O)/C1=C\c1ccc(-c2ccc(Cl)c(C(=O)O)c2)o1 | -17% | -4% | -1% | 18 | i | -5%
COc1cccc2c1cc1c(=O)n(CC(=O)NCc3ccco3)nc(C)n12 | · | 0% | · | · | · | ·
Nc1nn(-c2ccccc2)c(N)c1N=Nc1cccc(F)c1 | 5.8µM* | 4% | 54% | 15 | ? | 3.7µM*
Cc1ccc2[nH]c(=O)c(CN(Cc3ccc4c(c3)OCO4)Cc3nnnn3C3CCCC3)cc2c1 | ? | 0% | -7% | -56* | i | ?
C1=CC2c3ccccc3NC(c3ccncc3)C2C1 (configuration not stated) | -2% | -1% | 17% | -107* | ? | 15%
[O-][N+](=NC1C=Cc2ccccc21)C1C=Cc2ccccc21 (configuration not stated) | · | -1% | · | · | · | ·
CC(=O)Nc1ccccc1N(CC(O)Cn1c2ccccc2c2ccccc21)S(=O)(=O)c1ccc(C)cc1 (configuration not stated) | 23µM* | ? | ? | ? | i | ?
CC(C)Cn1c(N2CCN(CC(=O)Nc3ccc(Cl)cc3)CC2)nc2ccccc21 | ? | 1% | -29% | -85* | i | 18%
Cc1ccc(Cn2c(SCc3ccc(C(=O)N4CCCCC4)cc3)nc3ccncc32)cc1 | · | 0% | · | · | · | ·
CC(NC(=O)c1cc2cc(Br)ccc2oc1=N)c1ccccc1 (configuration not stated) | -1% | 6% | -2% | -51* | i | ?
COc1ccc(C(=O)Nc2cc([N+](=O)[O-])ccc2N2CCCC2)cc1 | -7% | 2% | 0% | 1 | i | -5%
O=C(/C=C/c1ccc(Br)cc1)N1CCN(Cc2ccccc2)CC1 | -3% | 0% | -5% | -81* | i | ?
CC1(C)CC(NC(=O)c2sc3cc(Cl)ccc3c2Cl)CC(C)(C)N1 | ? | -2% | -23% | -73* | · | -26%
O=C(O)c1ccc(Cl)cc1NC(=O)C1CCN(S(=O)(=O)c2cccs2)CC1 | · | 0% | · | 10 | i | ·
COC(=O)c1ccc2c(=O)n(CCCCCC(=O)N3CCN(c4cccc(C)c4C)CC3)c(=O)[nH]c2c1 | · | 1% | · | · | · | ·
CN(C)c1oc(-c2ccccc2Cl)nc1P(=O)(c1ccccc1)c1ccccc1 | ? | -5% | -13% | -62* | i | 18µM*
COc1ccccc1NC(=O)C1=C(C)Nc2nc(SCc3ccccc3)nn2C1c1cccs1 (configuration not stated) | · | 5% | · | · | · | ·
